The text below walks through data of paper PMC10668032, “Altered binding affinity of SIX1-Q177R correlates with enhanced WNT5A and WNT pathway effector expression in Wilms tumor”.

The full ranking holds about 33,000 sequences; the median of “e-score” is about -0.053, and the highest 2% start at about 0.38. This is one part of a sample in which the highest values are shown more often than they occur.

This test concerns the target T1, SIX1 homeodomain (reference allele) (human, UniProt Q15475 108-198).
T1 sequence: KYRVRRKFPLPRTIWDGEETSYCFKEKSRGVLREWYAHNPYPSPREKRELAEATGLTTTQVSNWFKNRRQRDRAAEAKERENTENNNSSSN
The experiment in a line: universal protein binding microarray; Universal all-10-mer PBM (8x60K, AMADID 030236), 300 nM GST-tagged protein, Alexa Fluor 488 anti-GST; buffer, salt, pH and temperature not stated (as in Berger); high values mean tight binding. The settings on record: protein: ivt; tags: N-terminal GST; dsDNA, one strand shown. The essentials: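 Homeodomains carrying a GST tag were produced by in vitro transcription/translation, then quantified by anti-GST western blot against a recombinant GST standard curve. Duplicate applications at 300 nM final concentration were made to universal 'all 10-mer' protein binding microarrays in 8×60K format. The Universal PBM Analysis Suite was used to express binding as 8-mer E-scores.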
For the sequence ACGATCAC, the binding signal was 0.177 ± 0.0336 E-score. Consider TCCTATCA, for which the binding signal was 0.307 ± 0.0417 E-score.

With ATATAGTC, the binding signal came to 0.209 ± 0.0236 E-score.

Take CAGGTGTC: the binding signal amounted to 0.394 ± 0.0354 E-score. The value for ATATCCCC was 0.457 ± 0.00651 E-score; that for CCTATTGA was 0.187 ± 0.0453 E-score; that for TGATATCA was 0.48 ± 0.0111 E-score. The result for CGCGGATC reads 0.365 ± 0.0314 E-score; that for CGGGGGTA, 0.301 ± 0.0117 E-score; that for CCCCGATA, 0.347 ± 0.00347 E-score.

For the sequence CCGTCTCA, the binding signal is 0.268 ± 0.0487 E-score. As for GTGATATA, the binding signal turned out to be 0.419 ± 0.016 E-score. The value for GATCATAC was 0.3778 ± 0.00307 E-score; that for CTGTATAC was 0.338 ± 0.0175 E-score.

For the sequence CATTATAC, the binding signal was 0.28 ± 0.0245 E-score. Consider ATCCCTAC, for which the binding signal was found to be 0.307 ± 0.0295 E-score. The result for ATATCTAA reads 0.316 ± 0.0663 E-score. The value for ACCTATCA was 0.336 ± 0.0088 E-score; that for AAGTATCG was 0.369 ± 0.0877 E-score. Take GATGAGCC: the binding signal was 0.249 ± 0.0159 E-score. The value for TATACCAA was 0.347 ± 0.016 E-score; that for AGTCTGAT was 0.19 ± 0.0144 E-score; that for GATGATAC was 0.484 ± 0.00743 E-score. Regarding ATATATCC, the binding signal was 0.438 ± 0.0246 E-score. The value for GGACACCA was 0.3862 ± 0.00187 E-score; that for ACGGTATA was 0.309 ± 0.0298 E-score. For the sequence CCGATAGC, the binding signal amounted to 0.329 ± 0.00875 E-score. For the sequence GGGATCAC, the binding signal was 0.445 ± 0.0186 E-score. For GACCGATC, the binding signal is 0.246 ± 0.028 E-score. Regarding ACGATCAT, the binding signal was 0.186 ± 0.0246 E-score. With CATGATCA, the binding signal was 0.177 ± 0.0294 E-score.

In the case of GTATCGAC, the binding signal was determined as 0.405 ± 0.0127 E-score. Regarding TACACCGA, the binding signal is 0.361 ± 0.0113 E-score. With CCGCTATA, the binding signal is 0.176 ± 0.0395 E-score.

TATATAAA: the binding signal is 0.197 ± 0.00308 E-score.

ATATAGCG: the binding signal amounted to 0.164 ± 0.0414 E-score. The result for TATGGGGA reads 0.232 ± 0.0667 E-score. The value for CAAAGATC was 0.209 ± 0.0122 E-score; that for CCATCTCA was 0.164 ± 0.00629 E-score; that for AACACCCT was 0.21 ± 0.0269 E-score.

For ATCCGGAG, the binding signal was 0.299 ± 0.0152 E-score. The value for ATCGGGGG was 0.223 ± 0.00524 E-score.

As to TACGCGCA, the binding signal was found to be 0.174 ± 0.0401 E-score. Turning to AACAGATC, the binding signal worked out at 0.2 ± 0.0405 E-score. The value for CCGTGATA was 0.348 ± 0.0248 E-score. For ACACCTAC, the binding signal amounted to 0.191 ± 0.0849 E-score. Consider AATACTGC, for which the binding signal worked out at 0.162 ± 0.0355 E-score. The result for CCCGTCTA reads 0.159 ± 0.00699 E-score; that for ACCACACC, 0.174 ± 0.038 E-score; that for AAGGATCG, 0.349 ± 0.00351 E-score. As for ATCCCAGG, the binding signal came out at 0.246 ± 0.0889 E-score.

Turning to GACTGATA, the binding signal is 0.4 ± 0.0302 E-score. The result for ATACCTAC reads 0.385 ± 0.0317 E-score; that for AGACCCGA, 0.196 ± 0.0537 E-score. The result for AGTACGAT reads 0.248 ± 0.0454 E-score; that for ATCTCGGG, 0.272 ± 0.0234 E-score. The value for ATCCCCCA was 0.392 ± 0.0226 E-score; that for AGATCACC was 0.317 ± 0.00333 E-score. As for GGCTATCA, the binding signal was 0.392 ± 0.0544 E-score. For GATGTATA, the binding signal was found to be 0.306 ± 0.0136 E-score. The value for ATCGGGTG was 0.32 ± 0.0738 E-score; that for ATAGCTTA was 0.214 ± 0.0605 E-score; that for CGGTATCA was 0.4855 ± 0.000332 E-score.

As for GGTGTTTA, the binding signal turned out to be 0.203 ± 0.0284 E-score. The result for CTCGATAC reads 0.41 ± 0.0184 E-score. As to AGACTATA, the binding signal was determined as 0.204 ± 0.0102 E-score. The value for ATCGCGTA was 0.189 ± 0.0511 E-score. For the sequence GCTGTATA, the binding signal was found to be 0.232 ± 0.0591 E-score.

For the sequence ATTCCGTG, the binding signal came to 0.156 ± 0.0528 E-score. The result for AATATACC reads 0.32 ± 0.0474 E-score. ATATATCG: the binding signal came out at 0.372 ± 0.0566 E-score. The result for CAGATTAC reads 0.187 ± 0.0577 E-score; that for AAAGATAC, 0.365 ± 0.0561 E-score.

As for ACGTATAA, the binding signal stood at 0.268 ± 0.0722 E-score. The result for ATACAGCC reads 0.225 ± 0.1 E-score.

Turning to TATACTGA, the binding signal came out at 0.239 ± 0.00916 E-score. As to CCGGTAGA, the binding signal was found to be 0.151 ± 0.0265 E-score. Regarding CTCCATCA, the binding signal was determined as 0.157 ± 0.0276 E-score. Take AGGGATCC: the binding signal came to 0.386 ± 0.0382 E-score. The result for ATCCCATA reads 0.351 ± 0.0216 E-score; that for CGATCACC, 0.34 ± 0.0407 E-score. In the case of AGATCCAT, the binding signal stood at 0.254 ± 0.00332 E-score.

Regarding GTATATAA, the binding signal worked out at 0.245 ± 0.0101 E-score.

In the case of GCAGGATA, the binding signal turned out to be 0.329 ± 0.0306 E-score. The value for CAGGTATC was 0.4642 ± 0.00145 E-score; that for ACACCGCG was 0.283 ± 0.0738 E-score. Take GACGGATC: the binding signal stood at 0.358 ± 0.041 E-score. On to ATAATACA, for which the binding signal turned out to be 0.302 ± 0.0417 E-score.
